The source of these data is PubChem BioAssay (NCATS).

Each structure is given as a SMILES string. Inconclusive results are not listed. Active and inactive are the calls of the source. Unless noted, calls come from the whole dose curve; as a rule, active = well fitted curve in the direction sought with a large enough effect; inconclusive = small, poorly fitted or top-dose-only effect, or another doubt; inactive = no such curve, though single readings can be large; an effect the other way counts as inactive or inconclusive.

Experiment [1] is described as follows: qHTS for Inhibitors of the Functional Ribonucleoprotein Complex (vRNP) of Lymphocytic Choriomeningitis Arenaviruses (LCMV): Viability assay - alamar blue signal for LCMV Primary Screen (AID 1347085; calls by dose curve; tested in HEK293 reporter line; note: nearly all actives have a fitted effect of over 80% in size; note: potency is the fitted concentration of half-maximal effect).
Experiment [2] addresses Nucleoprotein (Lymphocytic choriomeningitis virus (strain Armstrong)) (UniProt P09992). Kind of experiment: qHTS for Inhibitors of the Functional Ribonucleoprotein Complex (vRNP) of Lymphocytic Choriomeningitis Arenaviruses (LCMV): LCMV Primary Screen - GLuc reporter signal (AID 1347086; calls by dose curve; note: nearly all actives have a fitted effect of over 70% in size; note: potency is the fitted concentration of half-maximal effect). In general terms: Quantitative high-throughput screening tests each substance at several concentrations.

Experiment [3] in a line: qHTS of pediatric cancer cell lines to identify multiple opportunities for drug repurposing: Primary screen for TC32 cells (AID 1347089). Note: nearly all actives have a fitted effect of over 60% in size. Note: potency is the fitted concentration of half-maximal effect. In a few lines:
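Measured quantity: luminescence from CellTiter-Glo, reflecting metabolically active TC32 cells following 48 h of compound. Curves came straight from multi-point titrations, with 8 or 11 points in primary and 11 in confirmatory screening.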

The nature of experiment [4]: qHTS of pediatric cancer cell lines to identify multiple opportunities for drug repurposing: Primary screen for SJ-GBM2 cells (AID 1347091). Note: potency is the fitted concentration of half-maximal effect. In a few lines: (§1)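 Viability measured as metabolically active cells via CellTiter-Glo luminescence following 48 hours of compound exposure, 11-point dilutions in confirmatory testing. 500-1,000 cells/well plated 5 hours before dosing; controls were DMSO and 2.3 µM bortezomib.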

Experiment [5] is described as follows: qHTS of pediatric cancer cell lines to identify multiple opportunities for drug repurposing: Primary screen for A673 cells (AID 1347092). Note: potency is the fitted concentration of half-maximal effect; nearly all actives have a fitted effect of over 45% in size. In a few lines: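 Cells are plated, rested 5 h, dosed by pintool, incubated 48 h, then lysed with CellTiter-Glo and read by luminescence. DMSO is the neutral control; bortezomib at 2.3 uM final is the positive control.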

A short description of experiment [6]: qHTS of pediatric cancer cell lines to identify multiple opportunities for drug repurposing: Primary screen for SK-N-MC cells (AID 1347093). Note: potency is the fitted concentration of half-maximal effect. In a few lines:
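Metabolically active cells were quantified by ATP-dependent luminescence (CellTiter-Glo, 15 min at room temperature) following 48 h treatment. Cells had been plated at 500-1,000 per well and settled for 5 h beforehand.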

Experiment [7] is described as follows: qHTS of pediatric cancer cell lines to identify multiple opportunities for drug repurposing: Primary screen for NB-EBc1 cells (AID 1347095). Note: potency is the fitted concentration of half-maximal effect. In a few lines: (§2)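 Luminescence from CellTiter-Glo served as readout of metabolically active cells after 48 h compound exposure. Titrations: MIPE 11-point, from 0.78 nM; NPC 8-point, from 0.59 nM (final). Concentration-response curves came straight from the primary screen.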

Experiment [8] is described as follows: qHTS of pediatric cancer cell lines to identify multiple opportunities for drug repurposing: Primary screen for Saos-2 cells (AID 1347097). Note: nearly all actives have a fitted effect of over 40% in size. Note: potency is the fitted concentration of half-maximal effect. In a few lines: as §2
Experiment [9] is described as follows: qHTS of pediatric cancer cell lines to identify multiple opportunities for drug repurposing: Primary screen for SK-N-SH cells (AID 1347098). Note: nearly all actives have a fitted effect of over 65% in size. Note: potency is the fitted concentration of half-maximal effect. In a few lines:
(§3)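 Cells (500-1,000/well) rested 5 h, then received compounds for 48 h; metabolically active cells were measured by CellTiter-Glo luminescence. Final concentrations spanned up to 46 µM (MIPE, 11-point) or 0.59 nM-46 µM (NPC, 8-point) in primary screens, 11-point in follow-ups.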

A short description of experiment [10]: qHTS of pediatric cancer cell lines to identify multiple opportunities for drug repurposing: Primary screen for NB1643 cells (AID 1347099). Note: nearly all actives have a fitted effect of over 50% in size. Note: potency is the fitted concentration of half-maximal effect. In a few lines: as §2
The nature of experiment [11]: qHTS of pediatric cancer cell lines to identify multiple opportunities for drug repurposing: Primary screen for control Hh wild type fibroblast cells (AID 1347106).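 Note: series mostly up to about 46 µM; a drop in luminescence marks cytotoxicity and a rise apparent proliferation; nearly all actives have a fitted effect of over 55% in size.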 In a few lines: (§4)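 Viability after 48 h compound treatment at 37C, 500-1,000 cells/well, read as ATP luminescence with CellTiter-Glo. Primary screens used 11-point (MIPE, 0.78 nM-46 µM) or 8-point (NPC, 0.59 nM-46 µM) final concentrations; follow-up screens used 11-point dilutions.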

Experiment [12] is described as follows: qHTS of pediatric cancer cell lines to identify multiple opportunities for drug repurposing: Primary screen for DAOY cells (AID 1347090). Note: nearly all actives have a fitted effect of over 55% in size. Note: potency is the fitted concentration of half-maximal effect. In a few lines: as §1
Experiment [13] can be described thus: qHTS of pediatric cancer cell lines to identify multiple opportunities for drug repurposing: Primary screen for BT-37 cells (AID 1347094). Note: potency is the fitted concentration of half-maximal effect. In a few lines: as §2
Experiment [14] can be described thus: qHTS of pediatric cancer cell lines to identify multiple opportunities for drug repurposing: Primary screen for U-2 OS cells (AID 1347096). Note: nearly all actives have a fitted effect of over 50% in size. Note: potency is the fitted concentration of half-maximal effect. In a few lines:
as §4

A short description of experiment [15]: qHTS of pediatric cancer cell lines to identify multiple opportunities for drug repurposing: Primary screen for LAN-5 cells (AID 1347100). Note: potency is the fitted concentration of half-maximal effect. In a few lines: as §4
A short description of experiment [16]: qHTS of pediatric cancer cell lines to identify multiple opportunities for drug repurposing: Primary screen for BT-12 cells (AID 1347101). Note: nearly all actives have a fitted effect of over 25% in size. Note: potency is the fitted concentration of half-maximal effect. In a few lines:
as §3

A short description of experiment [17]: qHTS of pediatric cancer cell lines to identify multiple opportunities for drug repurposing: Primary screen for Rh18 cells (AID 1347102). Note: nearly all actives have a fitted effect of over 65% in size. Note: potency is the fitted concentration of half-maximal effect. In a few lines: as §4
Experiment [18] is described as follows: qHTS of pediatric cancer cell lines to identify multiple opportunities for drug repurposing: Primary screen for OHS-50 cells (AID 1347103). Note: nearly all actives have a fitted effect of over 40% in size. Note: potency is the fitted concentration of half-maximal effect. In a few lines:
as §3

A short description of experiment [19]: qHTS of pediatric cancer cell lines to identify multiple opportunities for drug repurposing: Primary screen for RD cells (AID 1347104). Note: nearly all actives have a fitted effect of over 55% in size. Note: potency is the fitted concentration of half-maximal effect. In a few lines: as §2
A short description of experiment [20]: qHTS of pediatric cancer cell lines to identify multiple opportunities for drug repurposing: Primary screen for MG 63 (6-TG R) cells (AID 1347105). Note: nearly all actives have a fitted effect of over 50% in size. Note: potency is the fitted concentration of half-maximal effect. In a few lines: as §2

Sequence of Nucleoprotein (Lymphocytic choriomeningitis virus (strain Armstrong)) (P09992 whole entry, looked up): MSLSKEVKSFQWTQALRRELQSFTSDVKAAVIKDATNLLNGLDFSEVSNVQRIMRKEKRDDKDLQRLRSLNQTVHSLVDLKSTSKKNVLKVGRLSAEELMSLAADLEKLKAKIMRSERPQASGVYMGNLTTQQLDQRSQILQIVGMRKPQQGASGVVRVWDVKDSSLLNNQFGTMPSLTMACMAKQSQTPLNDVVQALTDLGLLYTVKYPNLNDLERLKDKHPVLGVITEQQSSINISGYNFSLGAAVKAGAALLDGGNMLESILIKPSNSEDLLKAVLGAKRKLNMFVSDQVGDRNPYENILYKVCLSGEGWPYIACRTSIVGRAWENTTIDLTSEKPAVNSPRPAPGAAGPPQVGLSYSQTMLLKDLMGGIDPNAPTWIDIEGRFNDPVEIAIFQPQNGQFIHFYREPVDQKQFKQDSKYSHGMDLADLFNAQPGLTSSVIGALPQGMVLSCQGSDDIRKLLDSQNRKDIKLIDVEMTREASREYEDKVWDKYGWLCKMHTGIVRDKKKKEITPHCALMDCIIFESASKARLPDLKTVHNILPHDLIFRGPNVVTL

In the case of `COc1ccc(C(c2ccc(OC)cc2)C(Cl)(Cl)Cl)cc1`, the Potency entry in experiment [1], in experiment [2], in [3] and in [11] was “inactive” throughout. In addition, the Potency is 21500 nM (active) in experiment [4]; 38.2 µM (active) in [5]; 42800 nM (active) in experiment [6]; 13500 nM (active) in experiment [7]; 30.3 µM (active) in [8]; 49.8 µM (active) in [9]. Moreover, in experiment [10], the Potency was 42.8 µM (active).

As for `CCOP(=O)(OCC)C(C)NC(=O)N(CCCl)N=O` (stereo not given), the Potency result in experiment [1], in [2], in experiment [3], in experiment [12], in experiment [6] and in experiment [13] was “inactive” in each case. Moreover, the Potency entry in experiment [14], in [8], in [9], in [10], in experiment [15] and in experiment [16] was “inactive” each time. The Potency entry in experiment [17], in experiment [18], in [19], in [20] and in experiment [11] was “inactive” each time.

With `COc1cc2cc(c1Cl)N(C)C(=O)C[C@H](OC(=O)C(C)C)[C@]1(C)O[C@H]1[C@H](C)[C@@H]1C[C@@](O)(NC(=O)O1)[C@H](OC)C=CC=C(C)C2`, the Potency result in [1], in [2], in experiment [14], in experiment [17], in experiment [20] and in experiment [11] was “inactive” each time. Moreover, the Potency in experiment [3] is 208 nM (active); in experiment [4] it was 1 nM (active); in experiment [5], 0.001 µM (active); in experiment [6], 1 nM (active); in experiment [13] it was 3.85 µM (active); in [7] it was 1 nM (active). For the same molecule, the Potency in [8] is 0.662 µM (active); in experiment [15], 0.001 µM (active); in [16] it was 48.5 nM (active); in experiment [18] it was 1 nM (active).

As to `O=C1CCC[C@@H]2[C@H]3CCCN4CCC[C@@H](CN12)[C@@H]34`, the Potency entry in experiment [1], in experiment [2], in [12], in [4], in [6] and in [13] was “inactive” each time. The Potency result in [7], in [14], in experiment [8], in [9], in experiment [10] and in experiment [15] was “inactive” throughout. Moreover, the Potency entry in experiment [16], in experiment [17], in experiment [18], in [20] and in experiment [11] was “inactive” each time.

Take `CC[C@H]1C=CC=CC[C@@H](C)[C@H](O)[C@@](C)(O)C(=O)[C@@H](C)[C@H](O)[C@@H](C)C(=O)[C@@H](C)[C@H](O)[C@@H](C)C=CC(=O)O[C@@H]2[C@@H](C)[C@H](CC1)O[C@]1(CC[C@H](C)[C@H](C[C@@H](C)O)O1)[C@H]2C`: the Potency in experiment [1] is 96.8 nM (active); in [2], 76.9 nM (active); in experiment [12], 3.7 nM (active); in experiment [4] it was 264 nM (active); in experiment [6] it was 3.3 nM (active); in experiment [13], 0.0022 µM (active). Moreover, the Potency in [7] was 13.2 nM (active); in experiment [15], 18.7 µM (active); in experiment [16], 6.1 nM (active); in [17], 26.4 µM (active); in [18], 4.9 nM (active). Also, the Potency result in experiment [9] and in [11] was “inactive” throughout.

Consider `CN1CCN(c2ccc([N+](=O)[O-])c3no[n+]([O-])c23)CC1`, for which the Potency result in [1], in [2], in experiment [3], in [14], in [9] and in experiment [11] was “inactive” each time. Besides, the Potency is 23500 nM (active) in experiment [4], 23.5 µM (active) in experiment [5], 18700 nM (active) in [6] and 26.4 µM (active) in experiment [8].

For `CCCN1CCO[C@@H]2c3cc(O)ccc3OC[C@@H]21`, the Potency result in [1], in experiment [2], in [3], in [12], in experiment [14] and in experiment [8] was “inactive” in each case. Besides, the Potency result in experiment [17], in experiment [18], in [20] and in experiment [11] was “inactive” throughout. Besides, the results for the Potency in experiment [13], in [9] and in [15] were 21.7 µM (active), 21.5 µM (active) and 14.8 µM (active), respectively.

`Cc1cc2c(F)c(Oc3ncnn4cc(OC[C@@H](C)O)c(C)c34)ccc2[nH]1`: the Potency in [2] was 13700 nM (active).

For `CC(=O)Nc1sc2c(c1-c1nc3ccccc3s1)CNC2`, the Potency in [2] is 2.7 nM (active).

As to `CN1CCN(CCOc2cc(OC3CCOCC3)c3c(Nc4c(Cl)ccc5c4OCO5)ncnc3c2)CC1`, the Potency entry in [2] was “inactive”.

With `COc1cc2nccc(Oc3ccc(NC(=O)C4(C(=O)Nc5ccc(F)cc5)CC4)cc3)c2cc1OC`, the Potency entry in experiment [2] was “inactive”.

For `N#Cc1ccc(COC[C@H]2O[C@@H](n3c(NCc4ccc(Cl)c(Cl)c4)nc4c(N)ncnc43)[C@@H](O)[C@@H]2O)cc1`, in experiment [2], the Potency entry is “inactive”.

`Cc1ccccc1-n1c(Cn2cnc3c(N)ncnc32)nc2cccc(C)c2c1=O`: the Potency is 1930 nM (active) in experiment [1]; 1310 nM (active) in experiment [3]; 1480 nM (active) in [12]; 187 nM (active) in experiment [4]; 0.59 µM (active) in [5]; 20.9 nM (active) in experiment [6]. Besides, the Potency in experiment [13] is 3.85 µM (active); in [7], 743 nM (active); in experiment [14], 14.8 µM (active); in experiment [8], 0.132 µM (active); in [9], 8.57 µM (active); in experiment [10], 0.59 µM (active). Further, the Potency in experiment [15] is 0.264 µM (active); in [17] it was 1.05 µM (active); in experiment [18], 61.1 nM (active); in experiment [19] it was 2.35 µM (active); in experiment [20], 148 nM (active).

As to `O=C(O)c1ccc(-c2cc3cccnc3c(-c3ccc4nonc4c3)n2)cc1`, in experiment [2], the Potency entry is “inactive”.
